Source: PubChem BioAssay (NCATS)
Inconclusive results are not listed. Where a call stands in place of a potency, no number is given. Active and inactive are the calls of the source. Calls come from the whole dose curve; as a rule, active = well fitted inhibition curve with a large enough effect; inconclusive = small, poorly fitted or top-dose-only effect; inactive = flat fitted curve, though single readings scatter.

These compounds were tested against Calcium and integrin-binding protein 1 (Homo sapiens) (UniProt Q99828) (assay: Primary qHTS for Identification of Calcium Integrin Binding Protein 1 (CIB1) Competitor (AID 1508620;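 note: GST tagged CIB1 binding a fluorescein labelled alphaIIb integrin peptide tracer; top concentration of the series differs between compounds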)). Conditions: CIB1-GST / FITC-alphaIIb peptide fluorescence polarization; series mostly up to 114 µM.
Calcium and integrin-binding protein 1 (Homo sapiens), sequence (Q99828 whole entry, looked up): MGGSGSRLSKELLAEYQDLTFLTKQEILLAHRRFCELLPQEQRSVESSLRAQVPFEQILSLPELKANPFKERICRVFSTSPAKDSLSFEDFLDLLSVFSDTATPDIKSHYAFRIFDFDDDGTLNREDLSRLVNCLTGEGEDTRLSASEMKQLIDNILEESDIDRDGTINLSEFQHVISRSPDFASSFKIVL
Method in brief: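 Fluorescence polarization competition: CIB1-GST (1 uM final) preincubated with compound 15 min at room temperature, then FITC-labeled alphaIIb peptide (100 nM final) added for another 15 min. Polarization read at Ex 480/Em 540.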
`CC(=O)CC1CCC(C(C)C(=O)OCC(O)CO)O1` (stereo not drawn) was tested, and the Potency was “inactive”.
For `CC1COC(Nc2ccc3ncnc(Nc4ccc(OCc5nccs5)c(Cl)c4)c3c2)=N1` (stereo not drawn), the Potency was “inactive”.
`OCC1OC(Oc2cc(O)cc(/C=C/c3ccc(O)cc3)c2)C(O)C(O)C1O` (stereo not drawn) was tested, and the Potency was “inactive”.
`CC(C)C(CO)Nc1nc(Nc2cc(N)cc(Cl)c2)c2ncn(C(C)C)c2n1` (stereo not drawn) was tested, and the Potency was “inactive”.
For `C[C@@H]1COCCN1c1cc(C2(S(C)(=O)=O)CC2)nc(-c2cccc3[nH]ccc23)n1`, the Potency was “inactive”.
For `COc1cc(/C=C/C(=O)O[C@H]2[C@H](O)[C@@H](CO)O[C@@]2(CO)O[C@H]2O[C@H](CO)[C@@H](O)[C@H](O)[C@H]2O)ccc1O`, the Potency was “inactive”.
With `C/C(=C\C=C\C(C)C1CCC2(C)C3CCC4C(C)(C)C(=O)CCC45CC35CCC12C)C(=O)O` (stereo not drawn) the Potency was “inactive”.
With `CC(C)CC(=O)O[C@@H]1OC=C(CO[C@@H]2O[C@H](CO)[C@@H](O)[C@H](O)[C@H]2O)[C@H]2[C@@H]3O[C@H]3[C@@](O)(CO)[C@@H]12` the Potency was “inactive”.
`CCC[C@@H]1O[C@@H]2C[C@H]3[C@@H]4CCC5=CC(=O)C=C[C@]5(C)[C@H]4[C@@H](O)C[C@]3(C)[C@]2(C(=O)CO)O1` was tested, and the Potency was “inactive”.
For `COc1cc2occc2c(O[C@@H]2O[C@H](CO)[C@@H](O)[C@H](O)[C@H]2O)c1CCC(=O)O`, the Potency was “inactive”.
With `C[C@@]1(O)[C@H](O)[C@@H](CO)O[C@H]1n1ccc(N)nc1=O` the Potency was “inactive”.
With `CC(/C=C/C1=CC2=CC(=O)C(C)(O)C(O)C2=CO1)=C\C(C)CCO` (stereo not drawn) the Potency was “inactive”.
For `CC1=C2C(O)C(=O)OC(c3ccoc3)C2(C)CCC1O` (stereo not drawn), the Potency was “inactive”.
